Results on seven molecules are retold here after PubChem BioAssay (NCATS).

The target in assay [1] is Lysosomal acid glucosylceramidase (Homo sapiens) (UniProt P04062). In words: Glucocerebrosidase-p2 (AID 348; in the data active = potency below about 10 µM; note: potency is the fitted concentration of half-maximal effect). As to conditions: purified GBA, blue fluorogenic substrate, 40 min. The method, boiled down:
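Normal human glucocerebrosidase (0.2 nM) with blue fluorogenic substrate (80 uM final) in citrate/phosphate pH 5.9 with 10mM sodium taurocholate, 0.01% tween-20; 40 min RT, NaOH/glycine stop; fluorescence Ex 365/Em 440; AC50 from a titration from 0.6 nM upwards.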

Assay [2] is described as follows: AP1 Signaling Pathway (AID 357). Note: % is set by controls: 0 for no effect and ±100 for the full control effect. As to conditions: ME-180 AP-1-bla reporter, EGF-induced, beta-lactamase ratio, 5 h; at 7.69 µM (top of the series) unless noted. The method, boiled down: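 Cells are seeded overnight, exposed to compound titrations and an EC50 level of EGF for 5 hours at 37 °C, then loaded with CCF4 dye for 2.5 hours. Beta-lactamase activity under the AP-1 element is read as a blue/green ratio.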

Assay [3] can be described thus: NFAT Signaling Pathway (AID 444).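 Note: carbachol stimulus at about its EC50 of 1 µM final; % is set by controls: 0 for no effect and ±100 for the full control effect.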 As to conditions: Jurkat NFAT-bla M1, carbachol, beta-lactamase ratio, 5 h; at 7.69 µM (top of the series) unless noted. The method, boiled down: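 Jurkat cells carrying an NFAT-driven β-lactamase reporter and co-transfected muscarinic M1 receptor were treated with compound plus carbachol (1 uM final, an EC50 level) for 5 h at 37 °C. CCF4 loading followed for 1 h at RT; 460/530 nm ratio gave %activity.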

Assay [4] is described as follows: Stat Signaling Pathway (AID 446).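 Note: ME-180 cervical cancer cells given 40 pM IL-6 alongside compound; SIE-controlled beta-lactamase reporter measured as 460/530 nm FRET emission ratio; % is set by controls: 0 for no effect and ±100 for the full control effect.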 As to conditions: ME-180 SIE beta-lactamase reporter, IL-6 stimulated, 5 h; at 7.69 µM (top of the series) unless noted. The method, boiled down:
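Emission at 460 and 530 nm (excitation 405 nm) reports SIE-controlled beta-lactamase in ME-180 cells. Cells received compound with 40 pM IL-6 for 5 hrs at 37 C; data scaled between 300 pM IL-6 and 125 nM JAK-inhibitor controls.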

Assay [5] has as its target Glucocorticoid receptor (Homo sapiens) (UniProt P04150). In words: GR-GFP Redistribution (AID 450;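 active = compounds whose dose series gives a full or clear partial fitted curve of increased nuclear translocation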; note: potency is the fitted concentration of half-maximal effect). As to conditions: U2OS GR-GFP nuclear translocation, laser cytometry, 2 h.
For assay [6] the target is unchanged. In words: GR-EFC Redistribution (AID 451; calls by dose curve; note: potency is the fitted concentration of half-maximal effect). As to conditions: CHO-K1 GR-EFC translocation, beta-gal luminescence, 2 h. The method, boiled down:
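CHO-K1 cells stably expressing nuclear-localized β-gal enzyme acceptor and GR fused C-terminally to the enzyme donor fragment; ligand-driven nuclear translocation restores β-gal by complementation. Compounds titrated up to 46 uM final, 2 h at 37 °C; luminescence read.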

Assay [7] has as its target Mitogen-activated protein kinase 10 (Mus musculus) (UniProt Q61831). In words: JNK3 AlphaScreen Assay (AID 530).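 Note: kinase came from lysate of stimulated human HepG2 cells; % is set by controls: 0 for no effect and ±100 for the full control effect.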 As to conditions: JNK3 lysate, c-Jun phosphorylation; series mostly up to 57.1 µM. The method, boiled down: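 Biotinylated GST-cJun(1-79) served as substrate for JNK3 in HepG2 lysates stimulated with IL-1beta and TNF-alpha. ATP was 10 uM final, pH 7.6. Ser73 phosphorylation was quantified by AlphaScreen (680 nm excitation).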
(In general: Alpha assays give light when donor and acceptor beads are brought close together.)

The nature of assay [8]: Confirmation and Secondary Assay for Modulators of Hemoglobin Beta Chain Splicing at IVS2 654 locus (AID 910; active = well fitted curve in the direction sought with a large enough effect; an effect the other way counts as inactive or inconclusive;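 note: per-well total GFP intensity by laser scanning cytometry after 2-day treatment; % of control where 0% means no effect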). As to conditions: HeLa EGFP-654 splicing reporter, GFP fluorescence, 48 h; series mostly up to 38.3 µM. The method, boiled down: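 HeLa cells stably carrying EGFP interrupted by mutant beta-globin IVS2-654 intron (CMV-driven) were treated with compound for 2 days at 37C; corrected splicing was scored as total peak GFP intensity per well (488 nm excitation, 500-520 nm emission).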

Assay [9] can be described thus: qHTS Assay for Lipid Storage Modulators (AID 1519; calls by dose curve). As to conditions: Drosophila S3 cells, BODIPY lipid droplet/cell ratio, laser cytometry, cells loaded with oleic acid; for activity change, negative = inhibition: at 57.5 µM (top of the series). The method, boiled down:
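Cells seeded at 5,000 per well were treated with compounds over a concentration series and loaded with oleic acid (400 uM, as added). Lipid droplet fluorescence (488 nm excitation, 500-530 nm channel) was read by laser-scanning cytometry and normalized to 20 uM Triacsin C.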
In general terms: In qHTS, concentration-response curves come from the screen itself.

Assay [10] addresses Ubiquitin carboxyl-terminal hydrolase 1 (Homo sapiens) (UniProt O94782). In words: Inhibitors of USP1/UAF1: Pilot qHTS (AID 504865; active = well fitted curve in the direction sought with a large enough effect; an effect the other way counts as inactive or inconclusive;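 note: rhodamine fluorescence freed from ubiquitin-rhodamine substrate followed over time; top concentration of the series differs between compounds; % is set by controls: 0 for no effect and ±100 for the full control effect; nearly all actives have a fitted effect of over 35% in size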). As to conditions: purified USP1/UAF1, Ub-rhodamine cleavage fluorescence; series mostly up to 54.9 µM. The method, boiled down: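 In 50mM HEPES pH 7.8 containing 0.5mM EDTA, 1mM TCEP, 0.1 mg/ml BSA and 0.01% Tween-20, 1nM USP1/UAF1 is exposed to compound for 15 min, then Ub-Rho (150nM final) is added and fluorescence is read over time.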

A short description of assay [11]: Primary qHTS for small molecule stabilizers of the endoplasmic reticulum resident proteome: Secreted ER Calcium Modulated Protein (SERCaMP) assay (AID 1508630; active = well fitted curve in the direction sought with a large enough effect; an effect the other way counts as inactive or inconclusive; note: % is set by controls: 0 for no effect and ±100 for the full control effect). As to conditions: SH-SY5Y GLuc-SERCaMP (Gaussia luciferase released on ER calcium loss) secretion, thapsigargin, luminescence; series mostly up to 38.4 µM. The method, boiled down:
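The SH-SY5Y reporter protocol was run at 3 concentrations up to 38.3 uM (primary) or 11 concentrations (follow-up): 16 h compound, 100 nM thapsigargin for 4 h, then extracellular luciferase luminescence.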

Assay [12] has as its target 3',5'-cyclic-AMP phosphodiesterase 4B (Homo sapiens) (UniProt Q07343). In words: qHTS Assay for Inhibitors of PDE-IV (AID 607; active = well fitted activation curve with a large enough effect in the main read-out, with a control signal flat, not every such curve was filed as active; note: % of control where 0% means no effect). As to conditions: HEK293 ACTOne CNG channel cells, membrane potential fluorescence; series mostly up to 22.9 µM. The method, boiled down:
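The readout is membrane depolarisation from a cAMP-sensing CNG channel, detected with a potential dye at ex 535/em 590. Cells were HEK293-derived (endogenous PDE-IV) at 1000 cells/well, titrated up to 22.9 uM final.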

Assay [13] addresses Cytochrome P450 3A4 (Homo sapiens) (UniProt P08684). In words: qHTS Assay for Activators of Cytochrome P450 3A4 (AID 885; active = well fitted curve in the direction sought with a large enough effect; an effect the other way counts as inactive or inconclusive; note: nearly all actives have a fitted effect of over 65% in size; note: potency is the fitted concentration of half-maximal effect). As to conditions: recombinant CYP3A4, Luciferin-PPXE luminescence, 60 min; series mostly up to 57.1 µM. The method, boiled down:
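Activators are scored by enhanced luminescence from CYP3A4 conversion of luciferin-PPXE (25uM, equal to KM) to luciferin, after 60 min at RT with an NADPH-regenerating system.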

Assay [14] can be described thus: Confirmation and Secondary Assay for Modulators of Hemoglobin Beta Chain Splicing at IVS2 705 locus (AID 930; active = well fitted curve in the direction sought with a large enough effect; an effect the other way counts as inactive or inconclusive; note: % of control where 0% means no effect). As to conditions: HeLa EGFP-705 splicing reporter, GFP fluorescence, 48 h; series mostly up to 38.3 µM. The method, boiled down: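 HeLa cells stably carrying EGFP interrupted by mutant beta-globin IVS2-705 intron (CMV-driven) were seeded at 500 cells/well, treated next day with compound for 2 days at 37C; corrected splicing restores EGFP, read as total peak GFP intensity per well.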

In assay [15] the target is Cytochrome P450 1A2 (Homo sapiens) (UniProt P05177). In words: p450-cyp1a2 (AID 410; calls by dose curve;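 note: -100% = full effect of reference inhibitor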). As to conditions: recombinant CYP1A2, luciferin-ME demethylation, luminescence; series mostly up to 57 µM. The method, boiled down: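 20nM CYP1A2, 100uM Luciferin-ME (=Km), 100mM KPO4; cpd 10 min RT; +NADPH regen, 60 min RT; stop/detect 20 min; luminescence. Normalized to furafylline 57 uM = full inhibition.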
Sequence of Cytochrome P450 1A2 (Homo sapiens) (P05177 whole entry, looked up): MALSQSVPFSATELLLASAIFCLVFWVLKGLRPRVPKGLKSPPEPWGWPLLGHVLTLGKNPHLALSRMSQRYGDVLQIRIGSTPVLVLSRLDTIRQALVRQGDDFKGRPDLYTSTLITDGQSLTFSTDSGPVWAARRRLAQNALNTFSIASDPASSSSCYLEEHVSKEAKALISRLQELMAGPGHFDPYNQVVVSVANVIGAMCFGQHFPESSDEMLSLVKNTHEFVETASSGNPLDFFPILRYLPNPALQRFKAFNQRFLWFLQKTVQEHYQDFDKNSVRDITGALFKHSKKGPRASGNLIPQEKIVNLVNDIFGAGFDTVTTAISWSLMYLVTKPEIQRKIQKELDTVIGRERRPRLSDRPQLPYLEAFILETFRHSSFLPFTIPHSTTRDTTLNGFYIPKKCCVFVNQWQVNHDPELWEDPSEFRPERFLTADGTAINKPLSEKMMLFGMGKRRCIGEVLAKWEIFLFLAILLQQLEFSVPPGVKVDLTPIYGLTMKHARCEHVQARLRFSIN

The target in assay [16] is Cytochrome P450 2D6 (Homo sapiens) (UniProt P10635). In words: qHTS Assay for Inhibitors and Substrates of Cytochrome P450 2D6 (AID 891; active = well fitted curve in the direction sought with a large enough effect; an effect the other way counts as inactive or inconclusive; note: potency is the fitted concentration of half-maximal effect; nearly all actives have a fitted effect of over 60% in size). As to conditions: recombinant CYP2D6, luciferin-ME EGE luminescence; series mostly up to 57.1 µM. The method, boiled down:
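Luminescent read-out of luciferin formed by 5 nM human CYP2D6 demethylating 30 uM Luciferin-ME EGE (Km level) over 60 min at room temperature after NADPH regeneration addition. Data normalized to full inhibition by 1.43 uM quinidine.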

The nature of assay [17]: qHTS Assay for Identification of Small Molecule Agonists for Hypoxia Response Element Signaling Pathway (AID 914; active = well fitted activation curve with a large enough effect in the signal ratio, with a control signal flat, not every such curve was filed as active; the % refers to the signal ratio; note: potency is the fitted concentration of half-maximal effect). As to conditions: ME-180 HRE-bla reporter, beta-lactamase ratio, CoCl2, 17 h; activation: stronger effect = higher value. The method, boiled down: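 ME-180 cells carrying an HRE-driven beta-lactamase reporter were treated with compounds in a titration series plus an EC50 level of CoCl2 for 17 h at 37 degrees Celsius; CCF4 readout as the 460nm/530nm ratio gave AC50 values.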

The mark [18] stands for this setting: measured here: cell count channel max response.
The mark [19] stands for this setting: measured here: lipid channel max response.

Records with an inconclusive call do not appear. Activity calls are given as the source filed them. Unless noted, calls come from the whole dose curve; as a rule, active = well fitted curve in either direction with a large enough effect (not every such curve was filed as active); inconclusive = small, poorly fitted or top-dose-only effect, or another doubt; inactive = flat fitted curve, though single readings scatter.

Sequence of Lysosomal acid glucosylceramidase (Homo sapiens) (P04062 whole entry, looked up): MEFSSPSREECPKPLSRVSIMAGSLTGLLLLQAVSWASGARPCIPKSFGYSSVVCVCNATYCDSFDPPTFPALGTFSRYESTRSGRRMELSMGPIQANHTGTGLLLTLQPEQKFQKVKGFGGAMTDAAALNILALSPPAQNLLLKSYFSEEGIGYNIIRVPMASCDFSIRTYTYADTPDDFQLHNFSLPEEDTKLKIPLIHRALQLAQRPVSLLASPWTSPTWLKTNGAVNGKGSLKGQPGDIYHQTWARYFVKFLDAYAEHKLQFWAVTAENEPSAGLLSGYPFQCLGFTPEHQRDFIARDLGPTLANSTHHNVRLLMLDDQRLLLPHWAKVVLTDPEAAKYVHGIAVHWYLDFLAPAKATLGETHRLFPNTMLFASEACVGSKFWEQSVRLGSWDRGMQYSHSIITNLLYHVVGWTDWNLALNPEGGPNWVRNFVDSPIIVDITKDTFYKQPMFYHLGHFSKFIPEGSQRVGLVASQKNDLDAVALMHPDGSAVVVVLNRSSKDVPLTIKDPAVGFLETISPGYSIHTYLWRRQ
Sequence of Cytochrome P450 3A4 (Homo sapiens) (P08684 whole entry, looked up): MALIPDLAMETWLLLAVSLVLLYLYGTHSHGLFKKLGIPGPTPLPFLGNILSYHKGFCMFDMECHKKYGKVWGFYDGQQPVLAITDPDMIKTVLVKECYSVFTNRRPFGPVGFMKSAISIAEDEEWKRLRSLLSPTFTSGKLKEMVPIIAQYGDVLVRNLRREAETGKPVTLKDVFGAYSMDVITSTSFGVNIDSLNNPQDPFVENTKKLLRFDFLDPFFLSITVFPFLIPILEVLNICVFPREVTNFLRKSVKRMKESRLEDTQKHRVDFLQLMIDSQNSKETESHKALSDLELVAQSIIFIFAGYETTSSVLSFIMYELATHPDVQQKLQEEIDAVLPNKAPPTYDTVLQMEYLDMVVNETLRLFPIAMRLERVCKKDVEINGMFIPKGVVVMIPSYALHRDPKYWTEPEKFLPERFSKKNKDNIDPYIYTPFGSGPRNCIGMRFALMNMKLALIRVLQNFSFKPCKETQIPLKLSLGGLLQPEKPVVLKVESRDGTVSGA
Sequence of 3',5'-cyclic-AMP phosphodiesterase 4B (Homo sapiens) (Q07343 whole entry, looked up): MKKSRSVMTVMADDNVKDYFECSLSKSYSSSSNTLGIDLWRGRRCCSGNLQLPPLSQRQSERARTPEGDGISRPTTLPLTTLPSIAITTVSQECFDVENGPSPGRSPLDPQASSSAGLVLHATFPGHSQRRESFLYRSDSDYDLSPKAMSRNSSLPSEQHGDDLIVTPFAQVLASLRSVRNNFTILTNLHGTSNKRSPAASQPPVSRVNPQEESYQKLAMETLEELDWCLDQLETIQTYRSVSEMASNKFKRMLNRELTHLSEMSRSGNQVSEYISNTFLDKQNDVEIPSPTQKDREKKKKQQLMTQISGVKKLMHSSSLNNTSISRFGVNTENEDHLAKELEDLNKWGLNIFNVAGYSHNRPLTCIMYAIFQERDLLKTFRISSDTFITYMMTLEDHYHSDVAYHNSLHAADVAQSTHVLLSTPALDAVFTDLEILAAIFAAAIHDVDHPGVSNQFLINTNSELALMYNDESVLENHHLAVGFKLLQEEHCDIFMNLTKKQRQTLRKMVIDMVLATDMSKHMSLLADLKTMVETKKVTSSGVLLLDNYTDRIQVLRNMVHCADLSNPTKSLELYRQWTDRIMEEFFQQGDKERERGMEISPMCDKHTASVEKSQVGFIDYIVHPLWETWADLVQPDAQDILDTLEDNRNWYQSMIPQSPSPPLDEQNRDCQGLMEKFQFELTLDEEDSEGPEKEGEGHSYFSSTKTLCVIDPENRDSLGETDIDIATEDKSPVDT
Sequence of Glucocorticoid receptor (Homo sapiens) (P04150 whole entry, looked up): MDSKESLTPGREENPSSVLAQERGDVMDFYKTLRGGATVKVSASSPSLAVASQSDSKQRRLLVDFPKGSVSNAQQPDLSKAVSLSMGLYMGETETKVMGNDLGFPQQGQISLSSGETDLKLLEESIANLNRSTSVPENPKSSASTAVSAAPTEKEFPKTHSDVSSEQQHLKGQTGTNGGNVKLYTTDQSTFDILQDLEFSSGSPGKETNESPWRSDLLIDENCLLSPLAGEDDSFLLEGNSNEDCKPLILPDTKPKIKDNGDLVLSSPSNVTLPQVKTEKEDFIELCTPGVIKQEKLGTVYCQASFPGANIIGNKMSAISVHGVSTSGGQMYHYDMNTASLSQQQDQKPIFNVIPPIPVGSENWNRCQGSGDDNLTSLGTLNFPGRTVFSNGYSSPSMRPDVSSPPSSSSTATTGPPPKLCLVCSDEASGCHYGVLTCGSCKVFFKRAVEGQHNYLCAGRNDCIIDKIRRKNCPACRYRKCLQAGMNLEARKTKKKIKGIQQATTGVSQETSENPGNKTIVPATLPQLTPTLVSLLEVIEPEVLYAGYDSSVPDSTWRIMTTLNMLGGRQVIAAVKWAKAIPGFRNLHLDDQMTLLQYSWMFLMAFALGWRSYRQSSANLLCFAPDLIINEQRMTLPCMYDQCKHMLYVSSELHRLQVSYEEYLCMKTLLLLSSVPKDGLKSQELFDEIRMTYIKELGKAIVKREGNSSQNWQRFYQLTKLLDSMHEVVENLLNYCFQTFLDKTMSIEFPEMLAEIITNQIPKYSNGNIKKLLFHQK
Sequence of Cytochrome P450 2D6 (Homo sapiens) (P10635 whole entry, looked up): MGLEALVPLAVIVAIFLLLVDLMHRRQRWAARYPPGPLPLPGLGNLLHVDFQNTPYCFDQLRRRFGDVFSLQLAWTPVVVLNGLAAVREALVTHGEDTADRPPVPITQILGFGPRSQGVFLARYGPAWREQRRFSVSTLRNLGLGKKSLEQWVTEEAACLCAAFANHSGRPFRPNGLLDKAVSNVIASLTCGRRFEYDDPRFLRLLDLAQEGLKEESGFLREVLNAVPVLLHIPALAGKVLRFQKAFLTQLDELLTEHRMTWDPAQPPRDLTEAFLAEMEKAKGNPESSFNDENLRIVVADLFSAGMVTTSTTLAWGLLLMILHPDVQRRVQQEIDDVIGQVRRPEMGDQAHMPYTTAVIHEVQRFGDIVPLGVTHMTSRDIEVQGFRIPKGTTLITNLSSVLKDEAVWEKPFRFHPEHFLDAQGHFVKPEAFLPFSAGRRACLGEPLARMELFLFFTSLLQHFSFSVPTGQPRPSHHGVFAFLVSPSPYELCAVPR
Sequence of Ubiquitin carboxyl-terminal hydrolase 1 (Homo sapiens) (O94782 whole entry, looked up): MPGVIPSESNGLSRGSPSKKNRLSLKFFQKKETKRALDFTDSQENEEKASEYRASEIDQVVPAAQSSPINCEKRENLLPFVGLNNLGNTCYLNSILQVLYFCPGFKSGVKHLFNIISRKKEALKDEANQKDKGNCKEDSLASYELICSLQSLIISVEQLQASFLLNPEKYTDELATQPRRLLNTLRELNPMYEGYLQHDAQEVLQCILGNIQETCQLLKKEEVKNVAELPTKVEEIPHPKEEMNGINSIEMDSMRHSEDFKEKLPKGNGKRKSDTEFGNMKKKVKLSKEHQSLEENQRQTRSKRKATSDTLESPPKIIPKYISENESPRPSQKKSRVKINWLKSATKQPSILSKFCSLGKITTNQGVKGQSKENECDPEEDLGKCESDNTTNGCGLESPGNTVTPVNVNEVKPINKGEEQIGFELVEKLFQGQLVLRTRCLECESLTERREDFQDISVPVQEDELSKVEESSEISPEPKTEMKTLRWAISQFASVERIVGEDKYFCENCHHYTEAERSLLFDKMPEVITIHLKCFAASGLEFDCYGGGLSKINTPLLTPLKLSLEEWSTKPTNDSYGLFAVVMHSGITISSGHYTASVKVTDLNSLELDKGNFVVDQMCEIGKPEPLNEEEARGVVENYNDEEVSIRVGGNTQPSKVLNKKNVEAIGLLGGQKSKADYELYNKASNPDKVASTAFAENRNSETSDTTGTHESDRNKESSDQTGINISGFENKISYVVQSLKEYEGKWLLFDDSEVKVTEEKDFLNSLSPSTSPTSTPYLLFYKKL

In the case of `CC(=O)NCCNc1nc(-c2ccccc2CN(C)C)nc2ccccc12`, the Potency is > 11.4 µM (inactive) in [1], > 46 µM (inactive) in [5] and > 46 µM (inactive) in [6]. Moreover, the values for the activity change, negative = inhibition in assay [2], in assay [3] and in assay [9] were 6.16% (inactive), 2.15% (inactive) and 5.82% (inactive), respectively. The activity, negative = inhibition in assay [4] is 13.7% (inactive). For the same molecule, the Potency entry in assay [7], in assay [8] and in [10] was “inactive” throughout. Besides, the max response was determined as 13.1% in assay [9] (setting [18]) and 18.7% in assay [9] (setting [19]). In addition, the result in [11] was inactive.

Consider `Cc1ccccc1-c1cncnc1NC1CCNCC1`, for which the Potency was > 11.4 µM (inactive) in assay [1], > 46 µM (inactive) in assay [5] and > 46 µM (inactive) in [6]. Also, the values for the activity change, negative = inhibition in assay [2], in assay [3] and in assay [9] were 11.7% (inactive), -1.26% (inactive) and 3.19% (inactive), respectively. Moreover, in assay [4], the activity, negative = inhibition is 20.9% (inactive). Moreover, the Potency result in assay [7], in [12], in assay [13] and in assay [10] was “inactive” throughout. Moreover, the call in assay [14] and in assay [11] was inactive. Besides, the max response turned out to be 12.9% in assay [9] (setting [18]) and 16% in [9] (setting [19]).

With `COc1ccccc1CN1CCCC2(CCN(C(=O)c3cnccn3)CC2)C1`, the Potency was > 11.4 µM (inactive) in assay [1], > 46 µM (inactive) in assay [6] and 3.98 µM (active) in [16]. Moreover, the results for the activity change, negative = inhibition in assay [2] and in [9] were 4.14% (inactive) and 3.91% (inactive), respectively. The Potency entry in [15], in assay [7], in assay [12] and in assay [13] was “inactive” throughout. The values for the max response in assay [9] (setting [18]) and in [9] (setting [19]) were -6.38% and 0.432%, respectively. The result in [11] was inactive.

In the case of `COc1cccc(-c2cc(NCc3cccc(C)c3)ncn2)c1`, the values for the Potency in assay [1] and in assay [6] were > 11.4 µM (inactive) and > 46 µM (inactive), respectively. Besides, the activity change, negative = inhibition in assay [2] is -1.98% (inactive); in [3] it was -3.2% (inactive); in assay [9], -15.5% (inactive). The activity, negative = inhibition in assay [4] was -11.9% (inactive). The Potency entry in assay [7] is “inactive”. The max response in assay [9] (setting [18]) was 8.52%; in assay [9] (setting [19]) it was -6.01%. Besides, the outcome in assay [11] was inactive.

On to `COc1ccc(-c2nc3cnc(Oc4ccccc4)nc3n(Cc3cccs3)c2=O)cc1`, for which the Potency in assay [1] is > 11.4 µM (inactive); in [5], > 9.22 µM (inactive); in assay [17] it was 2.51 µM (active). Besides, the values for the activity change, negative = inhibition in assay [2], in assay [3] and in assay [9] were 0.136% (inactive), -1.73% (inactive) and -0.637% (inactive), respectively. For the same molecule, the activity, negative = inhibition in assay [4] was 16.1% (inactive). Moreover, the Potency result in [7] and in assay [12] was “inactive” in each case. For the same molecule, the max response is 27.6% in assay [9] (setting [18]) and 28.4% in [9] (setting [19]). In assay [11], the result was inactive.

On to `CC(=O)N1CCC2(CCN(Cc3ccccc3)CC2)CC1`, for which the Potency in assay [1] is > 11.4 µM (inactive). Besides, the activity change, negative = inhibition is -7.18% (inactive) in assay [2] and -3.2% (inactive) in [9]. Also, the Potency result in assay [15], in [7] and in [12] was “inactive” in each case. For the same molecule, in assay [4], the activity, negative = inhibition was -5.27% (inactive). In addition, the max response in assay [9] (setting [18]) was -4.28%; in assay [9] (setting [19]) it was -4.62%. Besides, the result in [11] was inactive.

For the molecule `COC(=O)N1CCC2(CC1)CCN(C(c1ccccc1)c1ccccc1)CC2`, the Potency was > 11.4 µM (inactive) in [1], > 46 µM (inactive) in assay [6], 12.6 µM (active) in assay [13] and 7.94 µM (active) in [16]. The activity change, negative = inhibition in assay [2] is -7.14% (inactive); in assay [9] it was 2.35% (inactive). The Potency result in assay [15], in [7] and in assay [12] was “inactive” in each case. The max response in assay [9] (setting [18]) amounted to 5.65%; in assay [9] (setting [19]), 12.4%. Also, the outcome in [11] was inactive.
